Source: PubChem (National Center for Advancing Translational Sciences (NCATS))
In the library only some 17% were active in any assay of this set; here they are far more common.
TDP1 cell CPT = DT40-hTDP1 cell growth loss with CPT | chicken DT40 Tdp1-/-;hTDP1 cells + 20 nM CPT, ATP luminescence, 48 h | Potency, µM (top dose mostly 46.2 µM), without a hit: at the highest dose activity change, negative = growth inhibition, most hits filed as inhibitors | hit rate 12% among 420,000 | AID 686979; further: on the % scale 0 is the no-effect control and ±100 the full control effect; nearly all actives have a fitted effect of over 55% in size
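Chicken DT40 Tdp1-/- cells stably complemented with human TDP1 were seeded at 400 cells/well in medium containing 20 nM camptothecin, exposed to pin-transferred compounds, and grown at 37 °C for at least 48 hr. Viability was read as ATP luminescence.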
TGFb inhibitor = TGF-b pathway inhibition; HepG2 CAGA-GFP TGF-b/SMAD3 reporter, GFP fluorescence, 18 h; TGF-beta stimulated, 500 pg/mL final; hit rate 1.2% among 410,000; Potency, µM (doses to about 46.1 µM), for inactives: at the highest dose activity, negative = inhibition, usual class: inhibitors; AID 588855; further: on the % scale 0 is the no-effect control and ±100 the full control effect; nearly all actives have a fitted effect of over 65% in size
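Read-out: total well GFP (ex488/em500-530) summed from mean per-cell fluorescence. Cells: HEPG2 CAGA-GFP, 1% FBS DMEM, 18 h at 37 degrees C with 500 pg/mL final TGF-beta. Unstimulated wells served as the full-inhibition control; stimulated DMSO wells = 0%.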
ATXN2 expr inh = reduces ATXN2 reporter expression in HEK-293 cells. HEK-293 ATXN2-luciferase reporter, luminescence, 24 h. Potency, µM (top dose mostly 57 µM), for the others: top-dose activity change, negative = inhibition, usual class: inhibitors. hit rate 0.72% among 360,000; further: on the % scale 0 is the no-effect control and ±100 the full control effect; nearly all actives have a fitted effect of over 55% in size
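ATXN2-luciferase reporter cells (luciferase flanked by upstream and downstream ATXN2 gene portions) were treated 24 h at 37 °C with compounds at up to 57 uM. SteadyGlo luminescence gave expression; GF-AFC fluorescence gave viability.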
DT40 TDP1 no CPT = qHTS for Inhibitors of human tyrosyl-DNA phosphodiesterase 1 (TDP1): qHTS in cells in absence of CPT | DT40 Tdp1-/- hTDP1 cells, no CPT, ATP luminescence, 48 h | Potency, µM (highest dose often 46.2 µM), for inactives: at the top dose activity change, negative = growth inhibition, actives largely listed as inhibitors | hit rate 15% among 420,000; further: on the % scale 0 is the no-effect control and ±100 the full control effect; nearly all actives have a fitted effect of over 55% in size
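DT40 Tdp1-/-;hTDP1 cells, no CPT (DMSO vehicle only), 400 cells/well; compounds pin-transferred; ≥48 hr, 37 °C; CellTiter-Glo 30 min RT dark, luminescence read.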
HepG2 tox = counter-screen for TGF-b inhibitors: cytotoxicity in HepG2 cells. HepG2 CAGA-GFP viability, ATP luminescence, 18 h. Potency, µM (highest dose often 46.1 µM), inactives show at the highest dose activity change, negative = cytotoxicity, usual class: cytotoxic. hit rate 0.76% among 410,000
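CellTiter-Glo luminescence gave cytotoxicity after 18 hours at 37 degrees C. The cells were HepG2 CAGA-GFP in 1% FBS DMEM, stimulated with 500 pg/mL TGF-beta after compound addition. %Activity was normalised to no-cell wells (complete cell-killing) and DMSO (no toxicity), and curves were fitted and classified.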
S2 tox = viability counter-screen for ATXN expression inhibitors; S2 cells (HEK-293 line with an ATXN2-luciferase reporter) viability, CellTiter-Fluor protease fluorescence, 24 h; hit rate 0.49% among 400,000; Potency, µM (series often up to 56.7 µM), hits mostly cytotoxic; further: nearly all actives have a fitted effect of over 40% in size
The depositor's hits bear a star; [ ] = dose if it differs, or a comment. The call rests on the fitted dose curve; in most records, active means well fitted curve in the direction sought with a large enough effect; inconclusive means small, poorly fitted or top-dose-only effect, or another doubt; inactive means no such curve, though single readings can be large; an effect the other way counts as inactive or inconclusive. Potency means the concentration at half of the fitted maximal effect.

`O=C(c1ccc(S(=O)(=O)Cc2cc(F)ccc2F)c([N+](=O)[O-])c1)N1CCCC1` gave TDP1 cell CPT 3.3µM*, TGFb inhibitor inconclusive, ATXN2 expr inh 9%, DT40 TDP1 no CPT 2.9µM*, HepG2 tox 0% and S2 tox inactive.
For O=C(CCNS(=O)(=O)c1cccs1)NC1CCN(Cc2ccccc2)CC1 the results were TDP1 cell CPT -1%, TGFb inhibitor 1%, ATXN2 expr inh -21%, DT40 TDP1 no CPT -2%, HepG2 tox -3% and S2 tox inconclusive.
`Cc1[nH]c2ccccc2c1C(=O)NS(=O)(=O)Nc1ccc(F)cc1` gave TDP1 cell CPT -1%, TGFb inhibitor 7%, ATXN2 expr inh 5%, DT40 TDP1 no CPT -2%, HepG2 tox 8% and S2 tox inactive.
O=C(CSc1ccc2c(c1)OCCO2)NC(=O)Cc1ccccc1 was read as TDP1 cell CPT -5%, TGFb inhibitor -52%, ATXN2 expr inh 7%, DT40 TDP1 no CPT -24%, HepG2 tox -8% and S2 tox inactive.
Screening O=C(CCc1nc(-c2ccccc2F)no1)NCCN1CCN(Cc2ccccc2)CC1 returned TDP1 cell CPT 18µM*, TGFb inhibitor inconclusive, ATXN2 expr inh -16%, DT40 TDP1 no CPT inconclusive, HepG2 tox -11% and S2 tox inactive.
Screening CCc1cccc(NC(=O)C2CCCN2S(=O)(=O)c2ccccc2C(F)(F)F)c1 (stereo not given) returned TDP1 cell CPT inconclusive, TGFb inhibitor -23%, ATXN2 expr inh -9%, DT40 TDP1 no CPT 21µM*, HepG2 tox -21% and S2 tox inconclusive.
`Cc1cccc(NC(=O)C2CCCN(c3ncnc4c3nc3n4CCCCC3)C2)n1` (stereo not given) gave TDP1 cell CPT 10µM*, TGFb inhibitor -13%, ATXN2 expr inh -24%, DT40 TDP1 no CPT 7.3µM*, HepG2 tox -23% and S2 tox inconclusive.
For CC12CCC=CC1C(c1ccc3ccccc3c1)N(Cc1ccccc1)C2=O (stereo not given) the results were TGFb inhibitor -15% and HepG2 tox 1%.
For O=C(Cn1c(C(F)(F)F)nc2ccccc21)N=Nc1c(O)[nH]c2ccc(Br)cc12 the results were TDP1 cell CPT inconclusive, TGFb inhibitor -15%, DT40 TDP1 no CPT 18µM*, HepG2 tox 7% and S2 tox inconclusive.
COc1ccc(S(=O)(=O)NCc2ccc3c(c2)CCN3C(=O)c2ccccc2)cc1OC was read as TDP1 cell CPT inconclusive, TGFb inhibitor -4%, DT40 TDP1 no CPT inconclusive and HepG2 tox -34%.
Screening O=C(NCC(c1cccnc1)N1CCOCC1)C(=O)Nc1ccc(F)cc1 (stereo not given) returned TDP1 cell CPT -1%, TGFb inhibitor 14%, ATXN2 expr inh 6%, DT40 TDP1 no CPT -13%, HepG2 tox -1% and S2 tox inactive.
`COc1cccc(N2CCN(C(=O)CCCn3c(=O)[nH]c4ccc(Br)cc4c3=O)CC2)c1` gave TDP1 cell CPT 21µM*, TGFb inhibitor inconclusive, ATXN2 expr inh inconclusive, DT40 TDP1 no CPT 6.5µM*, HepG2 tox -21% and S2 tox inconclusive.
For CC(=O)c1nn(-c2ccc(OC(F)(F)F)cc2)nc1Nc1ccc(Cl)cc1 the results were TDP1 cell CPT inconclusive, TGFb inhibitor -21%, DT40 TDP1 no CPT inconclusive and HepG2 tox -24%.
Cc1cc(/C=N/NC(=O)c2cccc([N+](=O)[O-])c2)c(C)n1-c1ccccc1 was read as TDP1 cell CPT inconclusive, TGFb inhibitor -13%, DT40 TDP1 no CPT inconclusive, HepG2 tox -10% and S2 tox inactive.
